The record followed here is PMC10668032, “Altered binding affinity of SIX1-Q177R correlates with enhanced WNT5A and WNT pathway effector expression in Wilms tumor”.

Over roughly 33,000 sequences, “e-score” has its median near -0.053; the highest 2% begin near 0.38. Many of the other results were omitted from the sample, so the highest values are more common in it than they were.

The assay deals with T1, SIX1 homeodomain (reference allele) (human, UniProt Q15475 108-198).
T1 sequence: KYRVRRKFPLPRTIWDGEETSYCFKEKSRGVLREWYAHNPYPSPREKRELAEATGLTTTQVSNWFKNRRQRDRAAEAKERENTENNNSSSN
The assay can be described thus: universal protein binding microarray; Universal all-10-mer PBM (8x60K, AMADID 030236), 300 nM GST-tagged protein, Alexa Fluor 488 anti-GST; buffer, salt, pH and temperature not stated (as in Berger); high values mean tight binding. Conditions: protein: ivt; tags: N-terminal GST; dsDNA, one strand shown. In short, it runs like this: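 GST-tagged homeodomains were made by in vitro transcription/translation and quantified by anti-GST western blot against a recombinant GST standard curve. They were applied in duplicate at 300 nM final concentration to universal 'all 10-mer' protein binding microarrays (8×60K format). Binding was quantified as 8-mer E-scores with the Universal PBM Analysis Suite.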
Regarding CATTATCC, the binding signal turned out to be 0.326 ± 0.00937 E-score.
On to ATATATAA, for which the binding signal amounted to 0.298 ± 0.0548 E-score.
Then AGGGTAAT, with 0.205 ± 0.0122 E-score; and CTCGTATA, with 0.161 ± 0.055 E-score.
In the case of ATATCCAA, the binding signal was found to be 0.358 ± 0.01 E-score.
Then ACCATACC, with 0.154 ± 0.0389 E-score; and CAGCTATC, with 0.25 ± 0.0918 E-score; and ATGTATAG, with 0.217 ± 0.0184 E-score.
In the case of CCATCTCG, the binding signal stood at 0.166 ± 0.114 E-score.
On to AACGGTAT, for which the binding signal stood at 0.234 ± 0.0543 E-score.
Regarding ATCGCCTC, the binding signal came to 0.216 ± 0.0033 E-score.
In the case of AAGATACG, the binding signal was 0.322 ± 0.0506 E-score.
Regarding ACTGACAC, the binding signal came out at 0.335 ± 0.01 E-score.
For the sequence CGGGGAGA, the binding signal amounted to 0.182 ± 0.0823 E-score.
Consider GGATCCAC, for which the binding signal stood at 0.317 ± 0.0719 E-score.
Take TAAACCCA: the binding signal was found to be 0.161 ± 0.0201 E-score.
Then GCCTATCA, with 0.289 ± 0.00848 E-score.
For CCGGTAGA, the binding signal is 0.151 ± 0.0265 E-score.
ATTGATAC: the binding signal amounted to 0.465 ± 0.0161 E-score.
Then TACACCGA, with 0.361 ± 0.0113 E-score.
ACGGTGTC: the binding signal worked out at 0.437 ± 0.0187 E-score.
The value for CAGTATCA was 0.465 ± 0.0101 E-score; that for CCTTGTGA was 0.164 ± 0.0725 E-score.
AAATACGG: the binding signal turned out to be 0.19 ± 0.0109 E-score.
Consider GATCAACC, for which the binding signal is 0.319 ± 0.0399 E-score.
As to CATCCGGA, the binding signal was found to be 0.21 ± 0.0635 E-score.
Regarding ACCGTATC, the binding signal stood at 0.449 ± 0.00906 E-score.
As to TCCATACA, the binding signal worked out at 0.166 ± 0.0645 E-score.
Then GATCGTGA, with 0.229 ± 0.0511 E-score; and ATCTACAG, with 0.152 ± 0.023 E-score; and GATAGTAC, with 0.212 ± 0.0174 E-score.
With GGGTGTCA, the binding signal was found to be 0.4698 ± 0.00156 E-score.
Turning to GGTATCTA, the binding signal was determined as 0.426 ± 0.0126 E-score.
Then AAATATCT, with 0.157 ± 0.0748 E-score.
For the sequence ACCCGGAA, the binding signal was found to be 0.184 ± 0.00414 E-score.
Turning to ATGATATG, the binding signal was found to be 0.472 ± 0.0175 E-score.
As to ATACTCTA, the binding signal is 0.268 ± 0.0991 E-score.
Regarding GCCAATAC, the binding signal is 0.16 ± 0.00361 E-score.
For ACCATGAT, the binding signal was found to be 0.269 ± 0.0126 E-score.
Regarding CAAGGATC, the binding signal was determined as 0.351 ± 0.0137 E-score.
The value for AATATACC was 0.32 ± 0.0474 E-score; that for ATACTAGC was 0.245 ± 0.0797 E-score.
For the sequence AGGATCCG, the binding signal was 0.308 ± 0.0272 E-score.
Turning to CCCAGATC, the binding signal amounted to 0.38 ± 0.0205 E-score.
On to ATATCTTA, for which the binding signal was determined as 0.345 ± 0.0615 E-score.
On to ACTCGTAT, for which the binding signal was determined as 0.205 ± 0.0218 E-score.
As for GATCGCAA, the binding signal is 0.242 ± 0.0198 E-score.
Then CTGCGATC, with 0.322 ± 0.0185 E-score; and GGTGTACA, with 0.306 ± 0.0258 E-score; and GATAGTCA, with 0.189 ± 0.0298 E-score.
Then AGGATACT, with 0.364 ± 0.0424 E-score.
For AGTATCAA, the binding signal was determined as 0.444 ± 0.0435 E-score.
In the case of CTGATACA, the binding signal stood at 0.404 ± 0.00574 E-score.
Take CTACTATC: the binding signal amounted to 0.273 ± 0.0271 E-score.
Then ATCACGAC, with 0.18 ± 0.0119 E-score; and GTATTCCA, with 0.202 ± 0.0137 E-score.
The value for ATCACCCA was 0.308 ± 0.00677 E-score; that for ATCGATAC was 0.446 ± 0.0107 E-score; that for GATATCCC was 0.487 ± 0.00837 E-score.
Then ATTGTATC, with 0.367 ± 0.0214 E-score; and GATCCCCC, with 0.47 ± 0.0193 E-score; and AGTATCAT, with 0.473 ± 0.0218 E-score.
As to ATCACTGA, the binding signal is 0.243 ± 0.0373 E-score.
Then ATCCGATC, with 0.43 ± 0.0245 E-score.
AGATGTAT: the binding signal worked out at 0.338 ± 0.00993 E-score.
Take AACACCAG: the binding signal stood at 0.164 ± 0.0278 E-score.
TACGATAA: the binding signal was 0.175 ± 0.0264 E-score.
With GACACCAC, the binding signal amounted to 0.439 ± 0.0198 E-score.
For GAACACCC, the binding signal was 0.205 ± 0.0407 E-score.
As for CCGATCGG, the binding signal came out at 0.319 ± 0.0282 E-score.
On to GCGATCAC, for which the binding signal was determined as 0.354 ± 0.0376 E-score.
AGTGAGAT: the binding signal worked out at 0.306 ± 0.0146 E-score.
Regarding ATCTGCCC, the binding signal stood at 0.182 ± 0.0131 E-score.
For the sequence CATACGGA, the binding signal was found to be 0.178 ± 0.0693 E-score.
Then CGATCGCC, with 0.257 ± 0.026 E-score; and ATCAACAG, with 0.209 ± 0.0732 E-score.
Then AGGTGATC, with 0.359 ± 0.0112 E-score.
As to ACACCATA, the binding signal worked out at 0.302 ± 0.022 E-score.
For CAGAGATA, the binding signal was 0.27 ± 0.0194 E-score.
GGTCGATA: the binding signal was found to be 0.271 ± 0.00805 E-score.
Then GGTATACC, with 0.464 ± 0.0068 E-score; and GTATTAGA, with 0.237 ± 0.0563 E-score; and TAGCGATA, with 0.3796 ± 0.0024 E-score.
For the sequence CGTTGATA, the binding signal was determined as 0.334 ± 0.0658 E-score.
As for ACGTGATA, the binding signal came to 0.344 ± 0.0436 E-score.
Then CTATCTAC, with 0.24 ± 0.0207 E-score; and ATCGCCGA, with 0.19 ± 0.0306 E-score; and ACGGATCA, with 0.43 ± 0.0139 E-score.
